This note sets out measurements from PubChem BioAssay AID720712 (NMMLSC, 2013).

The source made the active and inactive calls.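 The calls were made as follows: active = EC50 at most 10 µM with response changing by at least 30 points across doses, from an acceptable curve fit; inactive = the rest.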

For this assay, the target named is Cell division control protein 42 homolog (Homo sapiens) (UniProt P60953). Briefly: Cdc42 wildtype GTP-binding inhibitors, late-stage follow-up, mechanism study for Ras-family GTPase inhibitor project, biochemical, compound preincubation comparison, flow cytometry beads, Bodipy-FL-GTP (AID 720712). To be noted: GST-Cdc42 beads, EDTA, protocol A; series mostly up to 100 µM. A general note: A flow cytometer gives signals particle by particle.
Sequence of Cell division control protein 42 homolog (Homo sapiens) (P60953 whole entry, looked up): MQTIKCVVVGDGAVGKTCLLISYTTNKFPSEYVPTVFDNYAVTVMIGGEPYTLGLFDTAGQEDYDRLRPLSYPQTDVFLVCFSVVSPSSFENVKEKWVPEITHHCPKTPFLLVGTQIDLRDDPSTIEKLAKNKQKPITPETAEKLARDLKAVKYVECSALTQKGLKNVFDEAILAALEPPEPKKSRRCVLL

As to `CC1(C)Cc2c(sc(NC(=S)NC(=O)c3ccc(N=[N+]=[N-])cc3)c2C(=O)O)CO1`, the molecule was called inactive.

`CC1(C)Cc2c(sc(NC(=S)NC(=O)c3cccc(N=[N+]=[N-])c3)c2C(=O)O)CO1`: the molecule was classed as inactive.
